Laboratory results from PubChem BioAssay.
Several values for one entry are separate records, joined by “and”; a condition that tells them apart may be missing. Equal entries are not always repeated. Activity calls are given as the source filed them.

Legend:
[1] = system: Plasmodium falciparum Sir2 (PF13_0152, Sir2A); test: Plasmodium falciparum Sir2A binding compounds – biochemical, small-molecule microarray, 635 nm fluorescence, primary screen (AID 1098); settings: fluorescence 635 nm, higher = more signal;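 also: score merges spot fluorescence intensity with its signal-to-noise ratio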
[2] = probe aDKK1 binding to arrayed compounds – biochemical, biotinylated probe, 635/667 nm fluorescence, primary screen (AID 1099); settings: small-molecule microarray, higher = more signal;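 also: score merges 667nm spot fluorescence with signal to noise across triplicate slides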
[3] = probe aCHRDL2 binding to arrayed compounds – biochemical, biotinylated probe, 635/667 nm fluorescence, primary screen (AID 1100); settings: small-molecule microarray, higher = more signal
[4] = change in splice reporter luminescence, either direction, cell-based, HEK293, spliceosome inhibition project, primary screen (AID 1101); settings: HEK293 splicing luciferase reporter, 24 h, higher = more signal, called active from +8 up or from −8 down;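 also: HEK293 cells carrying a splicing-competent luciferase reporter gene; test concentration not given here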
[5] = biological target: Fibroblast growth factor 10 (Homo sapiens) (UniProt O15520); test: compounds binding fibroblast growth factor 10 – biochemical, small-molecule microarray, 635 nm fluorescence, primary screen (AID 1102); settings: FGF10 binding, fluorescence 635 nm, higher = more signal
[6] = system: glycogen synthase kinase-3 (GSK3A per assay name; protocol says GSK3B); test: compounds binding glycogen synthase kinase-3 – biochemical, small-molecule microarray, 635 nm fluorescence, GSK3A, primary screen (AID 1103); settings: fluorescence 635 nm, higher = more signal; also: the record names both GSK3A and GSK3B
[7] = biological target: Epidermal growth factor receptor (Homo sapiens) (UniProt P00533); test: compounds binding epidermal growth factor receptor – biochemical, small-molecule microarray, 635 nm fluorescence, primary screen (AID 1104); settings: EGFR binding, higher = more signal;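 also: score merges 667 nm emission intensity with spot signal to noise over triplicate slides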
[8] = biological target: Follistatin-related protein 3 (Homo sapiens) (UniProt O95633); test: compounds binding follistatin-related protein 3 – biochemical, small-molecule microarray, 635 nm fluorescence, primary screen (AID 1105); settings: FSTL3 binding, higher = more signal;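 also: score merges emission near 667 nm and signal to noise per printed spot across three slides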
[9] = biological target: Dickkopf-related protein 1 (Homo sapiens) (UniProt O94907); test: small molecules binding DKK1 protein – biochemical, small-molecule microarray, 635 nm fluorescence scan, primary screen (AID 1106); settings: higher = more signal;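 also: score merges emission near 667 nm with signal to noise over three replicate slides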
[10] = system: Inhibin beta A chain (activin A); test: small molecules binding activin A – biochemical, small-molecule microarray, 635 nm fluorescence scan, primary screen (AID 1107); settings: INHBA, higher = more signal;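 also: mouse activin A protein probed at 4.33 µg/mL on printed slides; score merges bound-protein fluorescence near 667 nm with spot signal-to-noise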
[11] = system: Human papillomavirus type 1a protein E7 (residues 44-93); test: small molecules binding HPV E7 44-93 – biochemical, small-molecule microarray, residues 44-93, 635 nm fluorescence, primary screen (AID 1108); settings: fluorescence 635 nm, higher = more signal;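 also: E7 fragment applied at 1 µg/mL in TBST for 1 h at 4 C; score combines spot fluorescence with its signal to noise ratio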
[12] = hepatitis C replication reporter changes, two-sided – Huh7 cells, luciferase reporter, HCV replication inhibitor project, primary screen (AID 1109); settings: Huh7 HCV replicon luciferase reporter, 48 h; higher = more signal;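 also: huh7 hepatoma cells harbouring a luciferase neomycin HCV replicon reporter; luciferase luminescence as measure of HCV replicon replication; test concentration not given here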
[13] = biological target: Left-right determination factor 2 (Homo sapiens) (UniProt O00292); test: small molecules binding LEFTY2 protein – biochemical, small-molecule microarray, 635 nm fluorescence scan, primary screen (AID 1110); settings: higher = more signal
[14] = biological target: Calmodulin-1 (Homo sapiens) (UniProt P0DP23); test: small molecules binding calmodulin-1 with EGTA – biochemical, small-molecule microarray, Cy5-labelled CALM1, profiling panel (AID 1111); settings: Cy5-CALM1 binding fluorescence, higher = more signal;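 also: labelled calmodulin applied in Tris saline Tween buffer holding calcium plus EGTA and DTT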
[15] = biological target: Calmodulin-1 (Homo sapiens) (UniProt P0DP23); test: small molecules binding Ca-loaded calmodulin-1 – biochemical, small-molecule microarray, Cy5-labelled CALM1, plus calcium, artefact control for SMM control-protein annotation, profiling panel (AID 1112); settings: Cy5-CALM1 binding fluorescence, higher = more signal;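 also: score merges spot fluorescence with signal to noise from triplicate slides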
[16] = probe aWnt5a binding to arrayed compounds – biochemical, biotinylated probe, 635/667 nm fluorescence, primary screen (AID 1113); settings: small-molecule microarray, higher = more signal;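 also: score merges 667 nm fluorescence intensity with signal-to-noise per printed feature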
[17] = probe aShh binding to arrayed compounds – biochemical, biotinylated probe, 635/667 nm fluorescence, primary screen (AID 1114); settings: small-molecule microarray, higher = more signal;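 also: probe is biotin-labelled aShh protein from a stem cell growth factor screen; measures binding of labelled protein to compounds printed on the slide; score merges feature fluorescence at 667 nm with signal-to-noise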
[18] = probe aNog binding to arrayed compounds – biochemical, biotinylated probe, 635/667 nm fluorescence, primary screen (AID 1115); settings: small-molecule microarray, higher = more signal;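 also: probe is biotinylated aNog protein used at 0.15 µg/mL for 1 h at 4 C; z-score combines 667 nm fluorescence of each spot with its signal to noise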
[19] = biological target: Torsin-1A-interacting protein 1 (Homo sapiens) (UniProt Q5JTV8); test: compound microarray binding of lysate hLAP1 – cell lysate, small-molecule microarray, COS7 lysate, 635/667 nm fluorescence, primary screen (AID 1116); settings: 635 nm fluorescence, higher = more signal
[20] = biological target: Alpha-bungarotoxin (Bungarus multicinctus) (UniProt P60615); test: compounds binding labelled alpha-BTX control protein – biochemical, small-molecule microarray, Alexa647 label, 635/667 nm fluorescence, artefact control for SMM control protein annotation, profiling panel (AID 1117); settings: alpha-BTX-A647 binding fluorescence, higher = more signal
Alpha-bungarotoxin (Bungarus multicinctus), sequence (P60615 whole entry, looked up): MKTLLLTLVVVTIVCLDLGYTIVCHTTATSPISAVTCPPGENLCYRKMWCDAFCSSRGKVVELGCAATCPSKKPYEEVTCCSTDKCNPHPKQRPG

Left-right determination factor 2 (Homo sapiens), sequence (O00292 whole entry, looked up): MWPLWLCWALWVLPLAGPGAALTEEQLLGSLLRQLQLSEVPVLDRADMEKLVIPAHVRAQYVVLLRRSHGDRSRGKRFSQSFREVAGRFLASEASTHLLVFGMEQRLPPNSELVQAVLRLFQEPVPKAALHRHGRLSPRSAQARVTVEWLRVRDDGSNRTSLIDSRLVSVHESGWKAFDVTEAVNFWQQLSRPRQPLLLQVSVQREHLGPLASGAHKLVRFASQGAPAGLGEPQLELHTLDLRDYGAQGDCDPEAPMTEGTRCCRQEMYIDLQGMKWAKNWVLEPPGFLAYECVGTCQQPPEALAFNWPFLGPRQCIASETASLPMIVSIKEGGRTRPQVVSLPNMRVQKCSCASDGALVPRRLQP
Torsin-1A-interacting protein 1 (Homo sapiens), sequence (Q5JTV8 whole entry, looked up): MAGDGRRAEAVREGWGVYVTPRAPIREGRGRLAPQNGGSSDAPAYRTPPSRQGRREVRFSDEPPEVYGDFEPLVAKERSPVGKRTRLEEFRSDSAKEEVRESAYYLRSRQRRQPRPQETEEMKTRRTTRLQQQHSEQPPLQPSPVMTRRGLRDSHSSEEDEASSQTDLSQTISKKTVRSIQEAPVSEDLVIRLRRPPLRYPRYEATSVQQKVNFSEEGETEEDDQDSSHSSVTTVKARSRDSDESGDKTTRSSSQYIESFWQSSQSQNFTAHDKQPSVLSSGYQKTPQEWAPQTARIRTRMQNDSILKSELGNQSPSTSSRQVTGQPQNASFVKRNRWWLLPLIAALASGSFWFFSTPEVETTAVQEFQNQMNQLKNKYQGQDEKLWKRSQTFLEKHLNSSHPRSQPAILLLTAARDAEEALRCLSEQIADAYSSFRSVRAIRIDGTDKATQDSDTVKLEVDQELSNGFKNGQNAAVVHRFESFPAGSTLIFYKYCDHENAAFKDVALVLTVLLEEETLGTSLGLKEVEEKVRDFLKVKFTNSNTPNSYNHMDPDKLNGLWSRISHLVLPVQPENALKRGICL
Fibroblast growth factor 10 (Homo sapiens), sequence (O15520 whole entry, looked up): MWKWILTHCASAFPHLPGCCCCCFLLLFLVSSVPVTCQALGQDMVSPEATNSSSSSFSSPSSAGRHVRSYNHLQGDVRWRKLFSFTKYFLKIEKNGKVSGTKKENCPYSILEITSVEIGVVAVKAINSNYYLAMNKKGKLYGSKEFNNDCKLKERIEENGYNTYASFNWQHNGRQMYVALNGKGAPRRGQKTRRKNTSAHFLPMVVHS
Follistatin-related protein 3 (Homo sapiens), sequence (O95633 whole entry, looked up): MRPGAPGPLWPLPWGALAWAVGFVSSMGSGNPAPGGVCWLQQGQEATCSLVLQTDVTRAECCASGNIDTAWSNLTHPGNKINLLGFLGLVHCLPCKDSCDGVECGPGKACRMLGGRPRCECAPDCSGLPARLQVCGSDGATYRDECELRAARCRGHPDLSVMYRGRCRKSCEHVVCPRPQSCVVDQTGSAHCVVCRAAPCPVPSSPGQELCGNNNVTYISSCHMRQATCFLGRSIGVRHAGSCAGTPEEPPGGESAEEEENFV
Dickkopf-related protein 1 (Homo sapiens), sequence (O94907 whole entry, looked up): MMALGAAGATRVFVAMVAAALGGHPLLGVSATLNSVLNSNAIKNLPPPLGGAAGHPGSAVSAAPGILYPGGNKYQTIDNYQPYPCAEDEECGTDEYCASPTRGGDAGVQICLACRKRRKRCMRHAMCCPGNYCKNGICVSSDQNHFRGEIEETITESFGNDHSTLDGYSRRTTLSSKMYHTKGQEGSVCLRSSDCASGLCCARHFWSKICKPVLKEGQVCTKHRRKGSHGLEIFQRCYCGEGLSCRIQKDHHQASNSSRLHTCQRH
Epidermal growth factor receptor (Homo sapiens), sequence (P00533 whole entry, looked up): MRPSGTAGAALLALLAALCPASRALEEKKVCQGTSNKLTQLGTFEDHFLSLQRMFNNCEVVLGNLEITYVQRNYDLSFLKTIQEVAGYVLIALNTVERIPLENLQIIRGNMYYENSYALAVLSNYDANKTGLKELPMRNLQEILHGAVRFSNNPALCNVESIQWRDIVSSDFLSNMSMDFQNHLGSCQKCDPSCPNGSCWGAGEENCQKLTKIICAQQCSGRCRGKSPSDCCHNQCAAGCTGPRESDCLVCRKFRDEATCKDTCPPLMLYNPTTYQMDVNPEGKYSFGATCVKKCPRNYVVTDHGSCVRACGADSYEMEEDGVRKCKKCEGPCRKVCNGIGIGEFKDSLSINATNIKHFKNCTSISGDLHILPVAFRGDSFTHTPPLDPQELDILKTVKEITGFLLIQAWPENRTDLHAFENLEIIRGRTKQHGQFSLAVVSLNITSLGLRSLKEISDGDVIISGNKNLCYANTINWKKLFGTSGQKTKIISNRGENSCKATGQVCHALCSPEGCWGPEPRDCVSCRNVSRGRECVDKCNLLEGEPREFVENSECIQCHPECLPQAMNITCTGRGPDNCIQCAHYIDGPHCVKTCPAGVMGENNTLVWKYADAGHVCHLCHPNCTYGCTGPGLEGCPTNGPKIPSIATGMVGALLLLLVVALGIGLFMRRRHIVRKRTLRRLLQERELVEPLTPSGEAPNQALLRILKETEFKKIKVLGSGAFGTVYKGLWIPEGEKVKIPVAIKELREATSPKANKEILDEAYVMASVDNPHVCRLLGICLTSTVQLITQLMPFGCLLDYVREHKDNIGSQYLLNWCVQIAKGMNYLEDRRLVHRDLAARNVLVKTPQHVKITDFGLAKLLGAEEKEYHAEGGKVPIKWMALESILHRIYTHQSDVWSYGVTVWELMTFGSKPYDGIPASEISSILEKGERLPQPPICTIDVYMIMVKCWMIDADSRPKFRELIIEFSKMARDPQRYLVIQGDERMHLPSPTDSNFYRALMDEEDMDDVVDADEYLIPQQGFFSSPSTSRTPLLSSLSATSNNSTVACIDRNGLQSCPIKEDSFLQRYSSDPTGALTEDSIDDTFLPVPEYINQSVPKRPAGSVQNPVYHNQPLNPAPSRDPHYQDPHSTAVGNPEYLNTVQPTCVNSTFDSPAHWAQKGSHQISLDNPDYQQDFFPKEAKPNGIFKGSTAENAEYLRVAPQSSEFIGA

Structure (SMILES) | composite z-score [1] | composite z-score [2] | composite z-score [3] | z-score [4] | composite z-score [5] | composite z-score [6] | composite z-score [7] | composite z-score [8] | composite z-score [9] | composite z-score [10] | composite z-score [11] | z-score [12] | composite z-score [13] | composite z-score [14] | composite z-score [15] | composite z-score [16] | composite z-score [17] | composite z-score [18] | composite z-score [19] | composite z-score [20]
O=C1C[C@]2(c3ccc([N+](=O)[O-])cc3)C(=O)N(Cc3ccccc3)c3cc(CO)ccc3[C@H]2N1C1CCCCC1 | -0.179 and 0.678 | -0.153 and 1.26 | -0.0948 and 0.78 | 0.0261 (inactive) and -0.478 (inactive) | -0.225 and 0.994 | 1.11 and -0.148 | 0.079 and 0.291 | 0.413 and -0.017 | -0.0921 and 0.434 | 0.4 and 0.359 | 0.986 and 0.622 | -0.107 and -2.97 | -1.1 and 0.586 | -0.135 and 1.19 | -0.195 and 0.163 | -0.0546 and -0.0556 | 0.0611 and 0.393 | -0.262 and 0.344 | 0.395 and -0.136 | 0.0277 and -0.0515
CCOC(=O)CCN1C(=O)[C@H]2[C@H]3[C@H](O)[C@H](O)CC(=NNC(=O)OCC)[C@@H]3CC[C@H]2C1=O | 0.238 | -0.0567 | -0.0213 | 0.519 (inactive) | 0.283 | 0.0666 | 0.209 | 0.0654 | -0.0149 | -0.772 | 0.582 | 0.374 | 0.354 | 0.0089 | -1.05 | 0.0511 | -0.273 | 0.0234 | -0.0895 | 0.353
C=CCN(CCCC)C(=O)C1N(CCCCCCO)C(=O)C2C(C(=O)O)C3C=CC21O3 (stereo not given) | 1.64 and 0.937 | -0.288 and -0.0191 | 1.02 and 0.849 | 0.671 (inactive) and -0.0103 (inactive) | -1.87 and -1.39 | -1.1 | -1.93 and -1.35 | -2.74 and -2.04 | -2.67 and -3.18 | -2.85 and -2.5 | -0.498 and -0.27 | 0.227 and -0.883 | -3.06 and -3.09 | -0.494 and -0.605 | 0.169 and 0.392 | -0.184 and -0.226 | 0.0048 and -0.138 | -0.349 and -0.318 | -0.423 and 0.349 | -1.1 and -1.81
C#CCN1C(/C=C/c2ccccc2)C(=O)OC[C@H]1c1ccccc1 (stereo not given in full) | 0.025 and 1.16 | -0.23 and -0.207 | -0.688 and -0.55 | -2.64 (inactive) and -0.366 (inactive) | 0.33 and 0.0389 | 0.658 and 0.0786 | 0.62 and 0.18 | 0.755 and 0.747 | 0.69 and 0.375 | 0.902 and 0.0774 | 0.267 and 0.514 | -1 and -2.09 | 0.673 and 0.247 | -0.451 and -0.295 | -0.545 and -0.383 | -0.0033 and -0.0607 | 0.0328 and -0.138 | -0.115 and -0.385 | 0.341 and -0.35 | 0.348 and -0.144
COC(=O)C1=C(C)N(Cc2ccccc2)C2=C(C(=O)c3ccccc3)[C@H](c3ccccc3)[C@@](O)(C(=O)OC)C(=O)N2[C@@H]1c1ccccc1 | 0.419 and 0.36 | -0.0581 and -0.208 | -0.178 and -0.433 | -1.7 (inactive) and 0.839 (inactive) | 0.654 and 0.495 | 0.739 and 0.519 | 0.392 and 0.353 | 0.626 and 0.53 | 0.638 and 0.349 | -0.0471 and -0.0052 | 1.15 and 0.774 | -2.05 and 0.964 | 0.32 and 0.577 | 0.046 and -0.136 | -0.373 and -0.51 | -0.176 and -0.1 | -0.137 and -0.0626 | -0.31 and 0.0197 | 0.202 and 0.17 | -0.115 and -0.0752
C=CCN(Cc1ccccc1)C(=O)C1N(C(C)(C)CO)C(=O)C2C(C(=O)O)C3C=CC21O3 (stereo not given) | 0.107 and 0.29 | -0.135 and -0.486 | 0.708 and 0.849 | 0.0525 (inactive) and 0.382 (inactive) | -1.46 and -2 | -0.767 and -1.51 | -2.64 and -1.86 | -1.45 and -1.73 | -2.3 and -1.58 | -4.6 and -2.88 | -1.71 and -2.2 | -1.39 and 0.81 | -2.75 and -1.49 | -0.23 and -0.697 | 1.19 and 0.132 | -0.202 and -0.224 | -0.138 and -0.206 | 0.196 and -0.47 | 0.148 and -1.17 | -2.89 and -1.25
Cc1cc2c(nc1C)CCCN2CC(C)ON=C[C@@H](C)[C@H](OCc1ccccc1)C(C)C (stereo not given in full) | -0.146 | -0.14 | -0.499 | 0.332 (inactive) | -0.375 | -0.857 | 0.0333 | -0.0161 | 0.227 | 0.622 | -1.88 | -1.26 | 0.339 | -0.398 | -0.304 | -0.0125 | -0.0035 | 0.0811 | -0.0342 | -0.0161
CC(=O)OC[C@H]1O[C@H](C#CC(C)(C)C)C=C[C@@H]1OC(C)=O | 0.731 | 0.202 | -0.508 | 1.16 (inactive) | 0.871 | 0.225 | 0.274 | 1.31 | 0.535 | -0.209 | 1.31 | -1.94 | 0.934 | 0.957 | 0.189 | -0.191 | 0.0596 | -0.433 | 0.852 | 1.09
CCCCCN1CC=CC23O[C@@H]4C=CCCOC(=O)C4[C@H]2C(=O)N(C(C)CO)[C@@H]3C1=O (stereo not given in full) | 1.83 and 0.878 | -1.21 and 0.263 | -0.532 and 0.779 | 0.691 (inactive) and 0.361 (inactive) | 0.0253 and -0.6 | 0.375 and -0.449 | -0.655 and -0.706 | 0.164 and -0.32 | -0.057 and -0.695 | -0.131 and 0.537 | 0.439 and 1.12 | -1.79 and 1.05 | -0.151 and -0.907 | -0.858 and 0.167 | -0.707 and -0.806 | -0.357 and -0.28 | -0.223 and -0.0035 | -0.789 and -0.301 | -0.759 and 2.57 | -0.342 and 0.335
CCN1C(=O)[C@H]2[C@H]3[C@H](O)[C@H](O)CC(=NOC)[C@@H]3CC[C@H]2C1=O | 0.767 | -0.0904 | -0.0826 | 0.302 (inactive) | -0.0502 | -0.595 | 0.1 | -0.0407 | 0.179 | 0.39 | -0.524 | 0.964 | 0.256 | -0.472 | -0.266 | -0.147 | 0.13 | -0.122 | 0.262 | 0.178
O=C1NC(=O)C2C1C=CC(C(O)c1ccc([N+](=O)[O-])cc1)N2Nc1ccc(Cl)cc1Cl (stereo not given) | 0.59 and 0.0889 | -0.0543 and 1.09 | 0.765 and 0.824 | -1.06 (inactive) and -1.49 (inactive) | 0.945 and 0.229 | 0.0563 and 0.737 | 0.0939 and -0.12 | 0.272 and 0.132 | 0.0264 and -0.297 | 1.13 and 1.31 | 0.481 and -0.621 | 0.175 and -1.19 | -0.176 and -0.0882 | 1.01 and 1.48 | 0.436 and 0.0078 | -0.0566 and 0.0775 | 0.0326 and -0.241 | 1.94 and 2.12 | 1.9 and 1.62 | 1.18 and 1.56
